KB-V1 cytotox = qHTS assay for MDR1-selective chemotherapeutics: Primary screen using the drug-selected MDR subline cells KB-V1; KB-V1 MDR cells viability, CellTiter-Glo, 72 h; AID 1347076, 2019; Potency, µM (top dose mostly 46.1 µM), hits mostly cytotoxic; 400,000 tested, 3.4% active; note: % is set by controls: 0 for no effect and ±100 for the full control effect; nearly all actives have a fitted effect of over 60% in size
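KB-V1 cells (P-gp-expressing MDR subline of KB-3-1) in phenol-red-free DMEM with 10% FBS were exposed to library compounds over a concentration series for 72 h at 37 degrees C. Viability read by CellTiter-Glo luminescence; concentration-effect curves fitted after normalization.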
KB-3-1 cytotox = qHTS assay for MDR1-selective chemotherapeutics: Primary screen using the parental adenocarcinoma cell KB-3-1 | KB-3-1 viability, CellTiter-Glo ATP luminescence, 72 h | Potency, µM (highest dose often 46.1 µM), actives largely listed as cytotoxic | 400,000 tested, 1.4% active; note: % is set by controls: 0 for no effect and ±100 for the full control effect; nearly all actives have a fitted effect of over 60% in size
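KB-3-1 parental drug-naive adenocarcinoma cells in DMEM/10% FBS, incubated 72 h at 37 C with pin-transferred compounds across a concentration series. Viability by CellTiter-Glo luminescence; concentration-response curves fitted after normalization.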
HT1080NT lethal = qHTS for induction of synthetic lethality in tumor cells producing 2HG: qHTS for the HT-1080-NT fibrosarcoma cell line. Potency, µM (series often up to 46.1 µM), for inactives: at the highest dose activity, negative = less viability, most hits filed as cytotoxic. HT-1080-NT fibrosarcoma viability, CellTiter-Glo ATP luminescence, 48 h. 360,000 tested, 1.6% active;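 note: NT is the 2HG producing partner of a matched IDH1 knockdown line; 0% = DMSO-treated cells and -100% = media-only wells without cells; nearly all actives have a fitted effect of over 55% in size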
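Viability of the 2HG-overproducing fibrosarcoma line after 48 hours of compound exposure at 37 degrees C was determined by luminescence with CellTiter-Glo, and concentration-effect curves were then fitted and categorized.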
HT1080 IDH1KD tx = qHTS for induction of synthetic lethality in tumor cells producing 2HG: qHTS for the HT-1080-IDH1KD cell line; HT-1080 IDH1 knockdown viability, ATP luminescence, 48 h; Potency, µM (top dose mostly 46.1 µM), for inactives: top-dose activity, negative = toxicity, hits mostly cytotoxic; 360,000 tested, 2% active;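 note: 0% = DMSO wells and -100% = cell-free medium wells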
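Knockdown cells (IDH1KD HT-1080) received compounds 2 h after plating at 750 cells/well and were kept 48 h at 37 °C in 5% FBS RPMI. A CellTiter-Glo luminescence read gave % activity for curve fitting.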
SW480 rereplic = A quantitative high throughput screen for small molecules that induce DNA re-replication in SW480 colon adenocarcinoma cells. AID 624297, 2012. Potency, µM (doses to about 46.1 µM), for inactives: at the highest dose re-replication activation, most hits filed as activators. SW480 DNA re-replication, Hoechst DNA content imaging, 48 h. 340,000 tested, 1.8% active; note: % of control where 0% means no effect; nearly all actives have a fitted effect of over 55% in size
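Quantitative HTS format with DMSO vehicle controls; 48 hr drug incubation at 37 C, then 40 min Hoechst staining and scanning imager measurement at 405 nm excitation.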
MCF10A rerep = A quantitative high throughput screen for small molecules that induce DNA re-replication in MCF 10a normal breast cells. MCF 10A DNA re-replication, Hoechst nuclear intensity, 48 h. Potency, µM (top dose mostly 46.1 µM), for inactives: at the top dose activity, positive = re-replication, hits mostly activators. 350,000 tested, 2.9% active. AID 624296, 2012; note: % of control where 0% means no effect; nearly all actives have a fitted effect of over 50% in size
Active calls of the source: *; i = inactive; ? = inconclusive; · = no result given; ! = a repeat was not active; [ ] = another dose, or the depositor's remark. In the library only some 8% were active in any assay of this set; here they are far more common. Calls come from the whole dose curve; as a rule, active = well fitted curve in the direction sought with a large enough effect; inconclusive = small, poorly fitted or top-dose-only effect, or another doubt; inactive = no such curve, though single readings can be large; an effect the other way counts as inactive or inconclusive. Potency is the fitted concentration of half-maximal effect.

SMILES	KB-V1 cytotox	KB-3-1 cytotox	HT1080NT lethal	HT1080 IDH1KD tx	SW480 rereplic	MCF10A rerep
CCOC(=O)N1CCN(C(=O)c2ccc(N(Cc3ccc(C)cc3)S(C)(=O)=O)cc2)CC1	18.4µM*	i	2.5%	1.0%	6.9%	-2.8%
Cc1[nH]c2ccccc2c(=O)c1CN1CCCCCC1	?	i	-0.6%	19.7%	2.3%	1.5%
Oc1cccnc1Sc1cccc(C(F)(F)F)c1	i	i	-3.0%	-12.9%	-0.4%	5.7%
CC(=NO)C1CCC2C3CCC4=CC(=NO)CCC4(C)C3C(O)CC12C (stereo not drawn)	20.6µM*	?	-4.1%	-8.7%	0.1%	18.5%
CC1=NN(C(N)=S)C(=O)C1N=Nc1c(C)cc(C)cc1C (stereo not drawn)	?	4.61µM*	11.0%	3.0%	-12.6%	?
O=C(NCc1ccc(F)cc1)c1noc2c1CCCCC2	16.4µM*	i	8.2%	0.9%	0.3%	1.8%
Cc1nn2c(NCc3ccccn3)cc(C(C)C)nc2c1-c1ccccc1	?	i	-26.7%	?	?	?
Cc1ccnc(NS(=O)(=O)c2ccc(NC(=O)c3ccc([N+](=O)[O-])s3)cc2)n1	i	14.6µM*	?	?	18.4µM*	11.6µM*
CC12CC3CC(C)(C1)CC(C(=O)NC(=S)N1CCOCC1)(C3)C2	i	i	11.2µM*	-16.4%	12.9%	-25.1%
O=C(c1cccc(S(=O)(=O)Nc2ccccc2Cl)c1)N1CCCCCC1	18.4µM*	i	-4.0%	2.7%	3.1%	7.8%
CCCCCCCCCCCC[n+]1ccc2ccccc2c1	·	·	·	·	?	54.9%
COc1ccc(NC(=O)CSc2nc3ccccc3nc2N2CCCCC2)cc1	i	i	-2.5%	-13.7%	6.2%	?
COc1ccc(OC)c(NC(=O)Cn2c(=O)cc(-c3ccccc3)c3c(C)nn(C)c32)c1	i	i	·	·	·	·
CC(C)(C)C(=O)Nc1ccc(C(=O)N/N=C/c2ccccc2OC(=O)c2ccc(Cl)cc2)cc1	i	i	-25.1%	?	2.59µM*	11.7%
COc1ccc(-c2noc(-c3ccc(N4CCCC4)c([N+](=O)[O-])c3)n2)cc1	i	i	·	·	·	·
Cc1ccc(Cl)cc1Nc1nc(-c2sc(NC(=O)c3ccco3)nc2C)cs1	?	20.6µM*	?	?	8.8%	20.6µM*
O=C(C1CCCN(Cc2ccccc2)C1)N1CCc2ccccc2C1 (stereo not drawn)	23.1µM*	i	-27.6%	-24.3%	5.0%	12.8%
CCOc1c(C)cc(-c2ncccc2O)cc1C	13µM*!	?	-1.3%	-20.2%	14.1%	11.6%
CCc1ccc2[nH]c(=O)c(CN(Cc3ccccc3)Cc3nnnn3C(C)(C)C)cc2c1	i	?	·	·	·	·
CCCC(c1nnnn1CS(=O)(=O)c1ccc(C)cc1)N1CCN(c2ccccc2)CC1 (stereo not drawn)	?	i	-0.4%	-8.9%	16.0%	-4.1%
CC(C)(C)C(=O)Nc1ccccc1C(=O)OCc1cc(=O)n2ccsc2n1	?	i	·	·	·	·
COc1cc(OC)cc(C(=O)N2CCN(C(=O)COc3ccccc3)CC2)c1	i	i	·	·	·	·
Cc1cc(C)cc(N2C(=O)CN(Cc3sccc3C)C2=S)c1	i	i	0.4%	7.3%	5.2%	?
OCCN1CCN(C(c2ccc(Cl)cc2Cl)c2sc3nc(-c4ccco4)nn3c2O)CC1 (stereo not drawn)	?	i	·	·	·	·
COC(=O)Cn1c(=O)c2c(nc(Br)n2Cc2ccccc2Cl)n(C)c1=O	i	i	-7.1%	-5.1%	-3.3%[9.22 µM]	-8.9%
SMILES	KB-V1 cytotox	KB-3-1 cytotox	HT1080NT lethal	HT1080 IDH1KD tx	SW480 rereplic	MCF10A rerep
COc1ccc(CCN2C(=O)c3[nH]nc(-c4ccccc4O)c3C2c2ccccc2)cc1OC (stereo not drawn)	23.1µM*	16.4µM*	?	32.6µM*	?	?
Cc1cc(NC(=O)CSc2nccn2-c2cccc(C)c2C)no1	10.3µM*	?	?	?	?	?
CCc1ccccc1NC(=O)c1ccc(Cn2cc([N+](=O)[O-])cn2)cc1	i	i	-0.9%	-1.6%	1.03µM*	-1.7%
CC(=O)[C@@]1(O)CC[C@H]2[C@@H]3C[C@H](C)C4=CC(=O)CC[C@]4(C)[C@H]3CC[C@@]21C	?	i	2.0%	-2.9%	29.3%	1.1%
COc1cccc(N=Nc2ccc(O)c3ncccc23)c1	i	4.61µM*	?	?	26.8%	-4.8%
O=C(c1cc2ccccc2o1)N1CCCCCC1	i	i	0.1%	0.7%	-1.6%	?
COc1ccc(NC2CCCN(C(=O)COc3ccc(Cl)cc3C)C2)cc1OC (stereo not drawn)	7.31µM*	i	-4.3%	-2.3%	0.4%	5.1%
CCCCNc1c(-c2ccc(OC)c(Sc3ccc(OC)cc3)c2)nc2cnccn12	?	?	29.1µM*	?	?	?
CS(=O)(=O)NCCCNc1ccc(C(F)(F)F)cc1[N+](=O)[O-]	?	?	1.2%	-9.8%	-13.5%	0.9%
CCOc1cc(/C=C2\SC(=Nc3ccc(CC)cc3)NC2=O)ccc1OCC(=O)O	i	i	14.1%	11.4%	?	18.4µM*
O=C(Cc1ccccc1)NC(Nc1cccc2ccccc12)C(Cl)(Cl)Cl (stereo not drawn)	i	i	0.4%	-2.7%	3.5%	6.4%
C=CCNc1nnc(SC2CC(=O)N(c3ccc(OC)cc3)C2=O)s1 (stereo not drawn)	i	i	?	?	6.7%	5.8µM*
CCC(C)(C)NC(=O)C1CCN(S(=O)(=O)c2c(C)noc2/C=C/c2ccc(C)cc2)CC1	i	i	·	·	·	·
CCC(C)(C)NC(=O)c1cc(C(=O)OC)cc([N+](=O)[O-])c1	i	i	-7.0%	-7.1%	2.3%	-0.8%
Cc1ccc(S(=O)(=O)N2CCN(C(=O)c3ccccc3OCc3c(C)noc3C)CC2)cc1C	i	i	-20.0%	-13.5%	25.8%	-0.6%
COc1ccc(CNC(=O)CSc2ncc3c(n2)-c2ccc(Cl)cc2N(Cc2ccc(F)cc2)S3(=O)=O)cc1OC	i	i	·	·	·	·
CN(C)c1cc(-c2ccccc2)nc(N)n1	?	20.6µM*	-16.4%	-26.8%	?	?

Screening data (PubChem)
